Screening data deposited in PubChem by National Center for Advancing Translational Sciences (NCATS).
Sampled rows, rich in hits. Any-hit rate of the full collection: about 2.3%.
Nrf2 ARE act = activates Nrf2 signaling; AID 624171; AREc32 ARE-luciferase reporter (MCF7-derived line), luminescence, 24 h; Potency, µM (top dose mostly 46.1 µM), without a hit: at the highest dose activation, hits mostly activators; 410,000 compounds, 0.31% hits; also: potency is read from the fitted curve at half-maximal effect; % of control where 0% means no effect; nearly all actives have a fitted effect of over 65% in size
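Cells of the AREc32 ARE-luciferase line are plated in OPTI-MEM containing 5% FBS and left overnight at 37 deg C. Compounds are pinned in, incubation continues 24 hr, and firefly luciferase signal is then measured.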
Giardia kill = Giardia lamblia killing; Giardia lamblia trophozoite viability; activity change, % at 7.66 µM, hits read low; 340,000 compounds, 0.15% hits; AID 540267; in the data active = activity change below about -80%; inconclusive = between about -30% and that limit;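 also: parasites exposed to compound for two days anaerobically before the ATP read; % is scaled to controls: 0 for no effect and ±100 for the full control effect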
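Luminescence from cellular ATP indicates surviving trophozoites (100 cells/well) following 48 hrs anaerobic compound treatment at 37 deg C; signal develops 15-30 min at room temperature.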
IDH1 R132H inh = inhibitors of human mutant IDH1 R132H; O75874; IDH1-R132H enzyme, NADPH consumption, diaphorase/resazurin fluorescence; Potency, µM (highest dose often 76.6 µM), without a hit: at the highest dose activity change, negative = inhibition, usual class: inhibitors; 390,000 compounds, 0.093% hits; also: potency is read from the fitted curve at half-maximal effect; % is scaled to controls: 0 for no effect and ±100 for the full control effect; nearly all actives have a fitted effect of over 65% in size
Target sequence (O75874 whole entry R132H, stated change not applied): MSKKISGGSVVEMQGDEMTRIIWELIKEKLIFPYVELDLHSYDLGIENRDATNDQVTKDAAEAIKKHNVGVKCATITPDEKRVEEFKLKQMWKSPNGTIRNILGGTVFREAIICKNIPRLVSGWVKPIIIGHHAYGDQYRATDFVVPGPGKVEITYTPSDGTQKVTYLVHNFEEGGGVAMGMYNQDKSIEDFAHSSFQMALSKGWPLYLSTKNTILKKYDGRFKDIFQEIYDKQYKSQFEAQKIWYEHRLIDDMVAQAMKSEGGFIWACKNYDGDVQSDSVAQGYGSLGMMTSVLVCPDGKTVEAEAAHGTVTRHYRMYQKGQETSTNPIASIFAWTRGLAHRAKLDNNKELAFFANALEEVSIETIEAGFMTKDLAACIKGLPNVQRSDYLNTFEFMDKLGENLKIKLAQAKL
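IDH1-R132H (0.5 ug/mL) preincubated 30 min with compound, then NADPH (0.016 mM) and alpha-KG (2 mM) added; 80 min at RT, pH 7.5. Remaining NADPH coupled via diaphorase/resazurin to fluorescence (540/590 nm); concentration-response curves normalized to no-enzyme control.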
Apoferritin bind = binds horse apoferritin like a general anesthetic; apoferritin/1-aminoanthracene competitive binding, fluorescence; 350,000 compounds, 0.074% hits; P02791; Potency, µM (highest dose often 77.5 µM), for the others: top-dose activity change, negative = displacement, usual class: inhibitors; also: potency is read from the fitted curve at half-maximal effect; % is scaled to controls: 0 for no effect and ±100 for the full control effect; nearly all actives have a fitted effect of over 20% in size
Target sequence (P02791 2-175 limits assumed): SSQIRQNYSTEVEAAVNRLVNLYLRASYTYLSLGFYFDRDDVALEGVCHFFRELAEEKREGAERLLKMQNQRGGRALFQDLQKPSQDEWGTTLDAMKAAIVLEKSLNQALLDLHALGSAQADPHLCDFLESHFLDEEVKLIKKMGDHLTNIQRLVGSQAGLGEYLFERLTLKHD
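10 uM apoferritin + 50% sat. 1-AMA, PBS; cpd 10 min RT; Ex380/Em535 endpoint; normalized to free probe vs complex; 4-param Hill fit; propofol titration as pos. ctrl.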
A549 viability = counter-screen for Nrf2 inhibitors: cytotoxicity in A549 cells; A549 ARE-Fluc cells, CellTiter-Fluor viability, 18-24 h; Potency, µM (top dose mostly 46 µM), inactives show at the highest dose activity change, negative = cytotoxicity, hits mostly inhibitors; 390,000 compounds, 0.16% hits; also: potency is read from the fitted curve at half-maximal effect; % is scaled to controls: 0 for no effect and ±100 for the full control effect
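Cytotoxicity counterscreen: CellTiter-Fluor fluorescence was measured in A549 ARE_Fluc cells after 18-24 h of compound exposure in a concentration series. The subsequent BugLite luminescent read reports ARE-luciferase activity.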
Nrf2 block = inhibitors of Nrf2 signaling; A549 ARE-Fluc reporter, luciferase luminescence, 18-24 h; Potency, µM (titrated, usually from 46 µM), inactives show at the top dose activity change, negative = inhibition, usual class: inhibitors; 360,000 compounds, 2.1% hits; also: potency is read from the fitted curve at half-maximal effect; % is scaled to controls: 0 for no effect and ±100 for the full control effect; nearly all actives have a fitted effect of over 60% in size
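A549 ARE_Fluc cells, 5000/well, 5% FBS OPTI-MEM; compounds in dose-response, 18-24 h at 37 °C/5% CO2; CellTiter-Fluor viability read (Ex 405/Em 525), then BugLite luciferase luminescence = Nrf2 activity.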
Resorufin autofl = autofluorescence interference, mutant IDH1 hit counter-screen; shares compounds with IDH1 R132H inh; Resorufin detection reagent fluorescence interference, cell-free; inhibition of signal, % at 51.2 µM; 750 tested, under 10 active;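 also: 0% = wells with normal resorufin and full inhibition = wells lacking resorufin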
WT IDH1 inh = wild-type IDH1 (human) inhibition counterscreen; 750 compounds, 9% hits; shares compounds with IDH1 R132H inh; Potency, µM (highest dose often 115 µM), for inactives: at the highest dose activity change, negative = inhibition, hits mostly inhibitors; WT IDH1 enzyme, NADPH diaphorase/resazurin fluorescence; AID 623995;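 also: potency is read from the fitted curve at half-maximal effect; 0% = full WT IDH1 enzyme control and full inhibition = no enzyme wells; nearly all actives have a fitted effect of over 55% in size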
Target sequence (O75874 whole entry, looked up): as the sequence (O75874 whole entry R132H, stated change not applied) above, with H132R counted along it
IDH1 R132H conf = confirmation of human mutant IDH1 inhibitors; IDH1 R132H enzyme, NADPH diaphorase/resazurin fluorescence; 750 compounds, 83% hits; Potency, µM (top dose mostly 76.6 µM), inactives show at the top dose activity change, negative = inhibition, hits mostly inhibitors; shares compounds with IDH1 R132H inh; also: potency is read from the fitted curve at half-maximal effect; nearly all actives have a fitted effect of over 50% in size
* marks the source's active call; other numbers are inactive results; u = inconclusive; x = no result shown; [ ] = remark or other dose. Unless noted, calls follow the shape of the dose curve; as a rule, active = well fitted curve in the direction sought with a large enough effect; inconclusive = small, poorly fitted or top-dose-only effect, or another doubt; inactive = no such curve, though single readings can be large; an effect the other way counts as inactive or inconclusive.

SMILES | Nrf2 ARE act | Giardia kill | IDH1 R132H inh | Apoferritin bind | A549 viability | Nrf2 block | Resorufin autofl | WT IDH1 inh | IDH1 R132H conf
COC(=O)C(C)Sc1nnc2cc(C)c3cc(C)cc(C)c3n12 (stereo unspecified) | 1% | x | 6% | 60% | 1% | -9% | x | x | x
CCOC(=O)c1ccc(N2C(=O)c3[nH]nc(-c4ccccc4)c3C2c2cccs2)cc1 (stereo unspecified) | -3% | x | u | 55% | u | u | 2 | 11% | -14%
Cc1ccc(OCCCSc2nc(-c3ccc(C(C)(C)C)cc3)nc3cc(=O)[nH]n23)cc1C | -1% | x | 40µM* | u | u | u | 0 | u | 25µM*
CC12CN3CC(C)(CN(C1)C3c1ccc([N+](=O)[O-])o1)C2=O (stereo unspecified) | -1% | 7 | -8% | -3% | -5% | -5% | x | x | x
COc1ccc(Br)cc1CN(C)C(=O)c1ccccc1SCC(=O)N1CCCC1 | 0% | -7 | 46µM* | x | 2% | -1% | -2 | 9% | 35µM*
Cc1ccc(Nc2c(-c3ccc(N(C)C)cc3)nc3ccccn23)cc1 | 4% | x | 10% | 37% | -13% | -28% | x | x | x
COc1ccc(-c2sc(Nc3ccc(F)c(F)c3F)nc2CCC(=O)NN)cc1 | 3% | -5 | 29µM* | -24% | 3% | 6% | -9 | -21% | 28µM*
O=C(CCl)c1ccc(Cc2ncc(C(F)(F)F)cc2Cl)s1 | 5% | -10 | u | u | -20% | x | -12 | u | 22µM*
O=C(Nc1ccc(NS(=O)(=O)c2ccccc2)cc1)c1ccc(Cl)cc1 | 0% | -8 | 1% | 7% | -2% | 3% | x | x | x
COc1ccc(OCCN2CCN(C(=O)c3ccc(OC(F)F)c(OC)c3)CC2)cc1 | 1% | 10 | 0% | 2% | 1% | u | x | x | x
CC(=O)NCCc1nc2ccccc2n1CCOc1ccccc1C | -1% | 12 | 0% | -2% | -1% | 10% | x | x | x
COc1ccc(N(C(=O)c2ccco2)C(C(=O)NC2CCCC2)c2ccccc2)cc1 (stereo unspecified) | -1% | 21 | u | -4% | -9% | -7% | 0 | 11% | 40µM*
O=S(=O)(c1ccc(NC(=S)N/N=C/c2ccc(Oc3ccccc3)cc2)cc1)N1CCOCC1 | -1% | 25 | u | -3% | 2% | -6% | -1 | -5% | -22%
CCn1c(=N)n(CCOc2ccc(Br)cc2)c2ccccc21 | -7% | x | 16% | -17% | u | x | x | x | x
Cc1ccc(C(=O)NNC(=O)CSc2nnc3c(n2)[nH]c2ccc(C)cc23)cc1 | 0% | 3 | -3% | -11% | -17% | u | x | x | x
CCc1nc(SCC(=O)NC2CCCC2)c2oc3ccccc3c2n1 | -1% | -11 | 0% | -2% | -7% | -13% | x | x | x
CN(C(=O)CSc1nc(-c2ccc(C(C)(C)C)cc2)c(C#N)c(=O)[nH]1)C1CCCCC1 | 0% | -7 | u | -16% | 0% | 0% | 0 | u | 45µM*
CCCCCn1c(=N)c(S(=O)(=O)c2ccccc2)cc2c(=O)n3ccccc3nc21 | -1% | x | 20µM* | -10% | 2% | 2% | 2 | 5% | 7.9µM*
COc1ccc(OCc2nc(-c3ccc(-n4cccc4)cc3)no2)cc1 | 4% | x | 7% | -6% | -7% | x | x | x | x
COc1ccc(/C=C(\C#N)C(=O)Nc2ccccn2)cc1 | 0% | -24 | 3% | -10% | 3% | -6% | x | x | x
Cc1ccc(C(C(=O)NC2CCCCC2)N(Cc2ccco2)C(=O)C2COc3ccccc3O2)o1 (stereo unspecified) | 0% | -26 | u | -4% | -19% | u | 0 | -3% | 13µM*
CCNC(=O)/C(C#N)=C/c1c(N(Cc2ccccc2)Cc2ccccc2)nc2ccccn2c1=O | 4% | 16 | u | -15% | u | u | -4 | 1% | 20µM*
CCOc1ccc2c(c1)C(NC(C)=O)C(=O)N2CCN1CCOCC1 (stereo unspecified) | 0% | -5 | 29µM* | 3% | -5% | 3% | 3 | 79µM* | 25µM*
CCOC(=O)c1ccccc1NC(=O)c1ccc2c(SCC(=O)O)c3c(nc2c1)CCCC3 | 1% | -13 | 41µM* | -2% | 2% | 0% | -2 | 71µM* | 16µM*
Cc1ccc(NC2c3ncccc3C(=O)N2Cc2cccs2)cc1 (stereo unspecified) | 3% | 11 | 52µM* | -8% | -2% | -10% | -3 | 2% | -21%
SMILES | Nrf2 ARE act | Giardia kill | IDH1 R132H inh | Apoferritin bind | A549 viability | Nrf2 block | Resorufin autofl | WT IDH1 inh | IDH1 R132H conf
COc1cc2c(cc1CC=C(C)C)C(=O)C[C@@H](c1ccc(O)cc1)O2 | x | x | x | -21% | x | x | x | x | x
Cc1ccccc1N1C(=O)c2cc(S(N)(=O)=O)c(Cl)cc2N[C@H]1C | x | x | x | -3%[29.3 µM] | x | x | x | x | x
CC1(C)Oc2ccc3ccc(=O)oc3c2/C(=C/Nc2cccc(O)c2)C1=O | 0% | 3 | u | u | -7% | 10% | 5 | 32% | 40µM*
CCN(CC)C(=O)c1sc2c(c1C)c(=O)n(-c1ccccc1)c(=O)n2Cc1c(C)cc(C)cc1C | -1% | x | 40µM* | -15% | 2% | x | -5 | -5% | 35µM*
CCc1ccc(C2c3c(-c4ccccc4O)n[nH]c3C(=O)N2Cc2ccncc2)cc1 (stereo unspecified) | -1% | x | 35µM* | 47% | 2% | 0% | -3 | 0% | 28µM*
O=S(=O)(Nc1cccc(-c2cn3cccnc3n2)c1)c1ccc(-c2ccccc2)cc1 | 4% | 21 | -7% | -11% | 2% | x | x | x | x
COc1ccc(-c2oc3cc(OC(C)=O)cc(OC(C)=O)c3c(=O)c2OC)cc1 | 12% | -1 | u | x | -1% | 2% | -3 | -4% | 28µM*
